Test results as given in PubChem BioAssay AID1159580 (chemical genetic matrix, 2015).
“And” between values parts separate entries of the source, which are not always exact repeats. Equal entries are not always repeated. Among all 5,500 compounds or so, about 2,000 (36%) were called active. About 18% were inconclusive and are not listed. Rule as the data show it: active = normalized growth mostly below about 0.91 (no sharp cut-off); inconclusive = no clear call, values can overlap the other calls; inactive = mostly above about 0.92. The list shows a part of the results.

Assay: chemical genetic growth profiling, strain panel (AID 1159580);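 also: tested at 20 µM; growth read once vehicle control cultures reached saturation at 30 °C; 1 = growth at the plate median or of vehicle wells; lower values mean less growth of the strain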
Settings: S. cerevisiae deletion strains, growth OD

Measured: normalized growth

Nc1ccc(S(=O)(=O)Nc2cnc3ccccc3n2)cc1
inactive: locus YAL013W, strain DEP1, stronger effect = lower value 0.994 | locus YAL021C, strain ccr4, stronger effect = lower value 1.01 | locus YAL026C, strain drs2, stronger effect = lower value 1 | locus YAL030W, strain snc1, stronger effect = lower value 1.02 | locus YBL061C, strain skt5, stronger effect = lower value 1 | locus YBR009C, strain hhf1, stronger effect = lower value 0.973 | locus YBR021W, strain FUR4, stronger effect = lower value 0.999 | locus YBR023C, strain chs3, stronger effect = lower value 1.02 | locus YBR171W, strain sec66, stronger effect = lower value 1.02 | locus YBR229C, strain ROT2, stronger effect = lower value 0.957 | locus YBR231C, strain swc5, stronger effect = lower value 1.01 | locus YBR279W, strain paf1, stronger effect = lower value 1.01 | locus YCL011C, strain gbp2, stronger effect = lower value 1.01 | locus YCL016C, strain dcc1, stronger effect = lower value 1 | locus YCL029C, strain bik1, stronger effect = lower value 0.983 | locus YCL061C, strain MRC1, stronger effect = lower value 1.02 | locus YCL069W, strain vba3, stronger effect = lower value 1.02 | locus YCR088W, strain abp1, stronger effect = lower value 1.01 | locus YDL005C, strain med2, stronger effect = lower value 1.02 | locus YDL035C, strain GPR1, stronger effect = lower value 1 | locus YDL040C, strain nat1, stronger effect = lower value 1.01 | locus YDL074C, strain BRE1, stronger effect = lower value 0.977 | locus YDL101C, strain DUN1, stronger effect = lower value 0.989 | locus YDL134C, strain PPH21, stronger effect = lower value 1.01 | locus YDL185W, strain tfp1, stronger effect = lower value 0.974 | locus YDL192W, strain arf1, stronger effect = lower value 0.973 | locus YDR001C, strain nth1, stronger effect = lower value 1.02 | locus YDR069C, strain doa4, stronger effect = lower value 1.03 | locus YDR101C, strain arx1, stronger effect = lower value 1 | locus YDR137W, strain rgp1, stronger effect = lower value 0.993 | locus YDR150W, strain NUM1, stronger effect = lower value 0.991 | locus YDR159W, strain sac3, stronger effect = lower value 0.955 | locus YDR162C, strain NBP2, stronger effect = lower value 0.999 | locus YDR195W, strain ref2 1.01 | locus YDR297W, strain sur2, stronger effect = lower value 1.02 | locus YDR318W, strain mcm21, stronger effect = lower value 0.995 | locus YDR334W, strain swr1, stronger effect = lower value 1.02 | locus YDR335W, strain msn5, stronger effect = lower value 1.01 | locus YDR388W, stronger effect = lower value 0.986 | locus YDR392W, strain spt3, stronger effect = lower value 0.942 | locus YDR502C, strain sam2, stronger effect = lower value 0.978 | locus YEL003W, strain gim4, stronger effect = lower value 1.02 | locus YEL037C, strain rad23, stronger effect = lower value 1.01 | locus YEL061C, strain CIN8 (second series), stronger effect = lower value 1.01 | locus YEL061C, strain CIN8, stronger effect = lower value 0.981 | locus YER015W, strain faa2, stronger effect = lower value 1 | locus YER016W, strain bim1, stronger effect = lower value 0.962 | locus YER110C, stronger effect = lower value 0.981 | locus YER111C, strain swi4, stronger effect = lower value 1.02 | locus YER155C, strain BEM2 (second series), stronger effect = lower value 0.981 | locus YER155C, strain BEM2, stronger effect = lower value 0.996 | locus YER167W, strain BCK2, stronger effect = lower value 0.993 | locus YFR010W, strain ubp6, stronger effect = lower value 1.04 | locus YGL078C, strain dbp3, stronger effect = lower value 0.99 | locus YGL086W, strain mad1, stronger effect = lower value 0.983 | locus YGL167C, strain pmr1, stronger effect = lower value 1.01 | locus YGL173C, strain kem1, stronger effect = lower value 1.01 | locus YGL227W, strain vid30, stronger effect = lower value 1.02 | locus YGL240W, strain doc1, stronger effect = lower value 1.03 | locus YGL248W, strain PDE1, stronger effect = lower value 0.972 | locus YGL253W, strain hxk2, stronger effect = lower value 1.02 | locus YGR135W, strain pre9, stronger effect = lower value 0.992 | locus YGR252W, strain gcn5, stronger effect = lower value 0.988 | locus YHR013C, strain ard1, stronger effect = lower value 1 | locus YHR027C, strain rpn1, stronger effect = lower value 1.01 | locus YHR030C, strain SLT2, stronger effect = lower value 1 and 0.974 | locus YHR079C, strain IRE1 (second series), stronger effect = lower value 0.989 | locus YHR079C, strain IRE1, stronger effect = lower value 0.957 | locus YHR094C, strain hxt1, stronger effect = lower value 0.985 | locus YHR129C, strain ARP1, stronger effect = lower value 0.989 | locus YHR142W, strain chs7, stronger effect = lower value 1.05 | locus YHR200W, strain rpn10, stronger effect = lower value 0.967 | locus YIL066C, strain RNR3, stronger effect = lower value 0.978 | locus YIL073C, strain SPO22, stronger effect = lower value 1.02 | locus YIL125W, strain kgd1, stronger effect = lower value 0.981 | locus YIR030C, strain dcg1, stronger effect = lower value 0.981 | locus YJL092W, strain hpr5, stronger effect = lower value 0.996 | locus YJL095W, strain BCK1 (second series), stronger effect = lower value 1.02 | locus YJL095W, strain BCK1, stronger effect = lower value 0.965 and 0.98 | locus YJL115W, strain asf1, stronger effect = lower value 1.02 | locus YJL129C, strain trk1, stronger effect = lower value 1.01 | locus YJL134W, strain LCB3, stronger effect = lower value 0.993 | locus YJL154C, strain vps35, stronger effect = lower value 1.02 | locus YJL164C, strain tpk1, stronger effect = lower value 0.996 | locus YJL166W, strain qcr8, stronger effect = lower value 1.02 | locus YJL168C, strain set2, stronger effect = lower value 0.976 | locus YJL187C, strain SWE1 (second series), stronger effect = lower value 0.964 | locus YJL187C, strain SWE1, stronger effect = lower value 1.01 | locus YJR043C, strain POL32, stronger effect = lower value 1.02 | locus YJR066W, strain TOR1, stronger effect = lower value 0.918
